# HCV inh: inhibitors of hepatitis C virus infection. Huh7.5.1 HCVcc-Cre infection, luciferase reporter, 44 h. Potency, µM (top dose mostly 41.8 µM), without a hit: at the top dose activity change, negative = inhibition, most hits filed as inhibitors. actives 3.4% (n = 340,000). AID 651820; active = well fitted inhibition curve with a large enough effect; inconclusive = small, poorly fitted or top-dose-only effect, or another doubt; inactive = no such curve, though single readings can be large or run the other way; note: potency is the fitted concentration of half-maximal effect
#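 Whole-lifecycle infectious HCVcc-Cre system; cells 1,000/well, compound then virus (~0.5 moi) added 4 h after plating, 44 h culture. Luciferase read 15 sec following 15 min substrate incubation, room temp.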
# MARV entry inh: Marburg virus entry inhibition; Marburg virus pseudotyped entry inhibition, cell reporter; Potency, µM (top dose mostly 37.8 µM), for the others: top-dose activity change, negative = inhibition, most hits filed as inhibitors; actives 1.8% (n = 300,000); calls by dose curve; tested in HEK293 cells; note: potency is the fitted concentration of half-maximal effect
# LASV entry inh: inhibitors of Lassa virus binding or cell entry. actives 1.2% (n = 300,000). Potency, µM (doses to about 37.9 µM), without a hit: at the top dose activity change, negative = inhibition, actives largely listed as inhibitors. Lassa virus pseudotype entry inhibition, cell reporter; calls by dose curve; tested in HEK293 cells; note: potency is the fitted concentration of half-maximal effect; nearly all actives have a fitted effect of over 50% in size
# FMDV inh: antivirals against foot and mouth disease virus. Potency, µM (doses to about 57.9 µM), without a hit: at the highest dose activity change, negative = inhibition, actives largely listed as inhibitors. actives 1.2% (n = 410,000). FMDV antiviral cell-based qHTS; calls by dose curve; tested in HEK293T cells; note: read-out not given here; potency is the fitted concentration of half-maximal effect; nearly all actives have a fitted effect of over 45% in size
# HCMV antiviral: human cytomegalovirus inhibition. HFF cells, HCMV-luciferase reporter, 72 h; stronger effect = lower value. activity change, negative = inhibition, % at 57.5 µM. actives 4.5% (n = 410,000). AID 1259415; in the data active = activity change below about -60%; inconclusive = no clear call, values can overlap the other calls; inactive = above about -39%
#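 Two compound doses tested in HFFs infected with HCMV-luciferase, MOI 1 PFU/cell, 72 h at 37C. Lysate luminescence read with OneGlo; data normalized against buffer-only and 10uM Salinomycin inhibitor controls.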
# * hit, by the source's call; u = inconclusive; x = no result given; ! = a repeat was not active; [ ] = another dose, or the depositor's remark. The list is not random: actives were taken first. Their share in the collection is about 7.9%. % is set by controls: 0 for no effect and ±100 for the full control effect.
SMILES,HCV inh,MARV entry inh,LASV entry inh,FMDV inh,HCMV antiviral
COc1ccc(CCc2nnc(CCC(=O)NCC3CCCO3)o2)cc1 (stereo not drawn),23.0%,-2.5%[46.1 µM],-22.5%[46.1 µM],9.5%,-69.4*
CCN(CC)S(=O)(=O)c1cc(NC(=O)CNc2cccc(S(=O)(=O)N3CCOCC3)c2)ccc1C,5.62µM*,u,u,-26.6%,-85.1*
CCc1ccc(NC(=O)Cn2c(=O)n(CCC(C)C)c(=O)c3cccnc32)cc1,x,u,x,-21.5%,23.6
COc1ccc(NC(=O)CSc2nc3c(c(=O)[nH]2)CN(Cc2ccccc2)CC3)cc1Cl,x,u,-28.2%[46.1 µM],-6.7%,-2.9
Cc1ccc(C)c(N2CCN(C(=O)CCn3c(=O)c4cccn4c4cccnc43)CC2)c1,x,x,-12.0%[46.1 µM],u,-10.9
CC(=O)OC1(C)CC(C)C(=O)C(C(O)CC2CC(=O)NC(=O)C2)C1 (stereo not drawn),0.501µM*,x,x,u,-105.2*
Brc1cc2c(cc1/C=N/Nc1nc(N3CCCC3)nc(N3CCOCC3)n1)OCO2,2.82µM*,-40.5%,-15.8%,u,-13.8
COc1ccc(N2Cc3ccccc3C2=NC(=O)c2cccc([N+](=O)[O-])c2)cc1,0.1%,2.8%,17.8%,19.9%,-28.7
Cc1nn(C)c(Cl)c1CN1CCC(CO)(CCOc2ccccc2)CC1,-19.8%,u,11.1%,u,-19.4
COc1cccc(/C=N/NC(=O)c2ccc([N+](=O)[O-])cc2Cl)c1O,u,u,14.6µM*,0.4%,-29.5
COc1ccc(C(=O)Nc2ccc3oc(Cc4ccc(Cl)cc4)nc3c2)cc1OC,11.2µM*,0.0%,x,u,-23.2
Cc1nnc(N2CCCC(C(=O)NCc3ccc(OC(C)C)cc3)C2)c2nn(-c3ccccc3)c(C)c12 (stereo not drawn),u,x,x,-25.3%,-66.4*
CC1CC(C)CN(Cc2nc(N)nc(Nc3ccc4ccccc4c3)n2)C1 (stereo not drawn),12.6µM*,u,u,-28.2%,-2.7
CCOC(=O)c1[nH]c2ccccc2c1NC(=O)c1ccccc1F,x,u,5.1%[46.1 µM],-14.1%,-0.7
C[C@H](NC(=O)OC(C)(C)C)c1nnc(SCc2c(F)cccc2Cl)o1,x,1.2%[46.1 µM],-33.5%[46.1 µM],-30.1%,-77.6*
O=C(NCC1CCC2(CCN(Cc3cccc4ncccc34)CC2)O1)c1ccccc1 (stereo not drawn),x,x,x,-0.4%,x
CCc1ccc(N2CC(C(=O)N/N=C/c3cc([N+](=O)[O-])ccc3O)CC2=O)cc1 (stereo not drawn),u,-3.3%[46.1 µM],7.08µM*,-6.2%,u
Cc1cc(C)cc(OCC(=O)NCC2CCCO2)c1 (stereo not drawn),7.6%,5.3%,7.1%,x,-65.3*
CN(CCOc1ccccc1)Cc1ccccc1,x,x,x,-14.2%,x
COc1cc(OC)c(N(C)C(=O)c2c(C)oc3ncnc(N4CCCCC4)c23)cc1Cl,x,x,-8.1%[46.1 µM],-13.3%,-5.0
COc1cc(OC)cc(-c2nnc(SCC(=O)N(Cc3ccccc3)C(C)(C)C)o2)c1,-28.5%,u,-13.3%,-6.4%,-70.6*
CCN1CCCC1CNC(=O)c1ccc(Sc2ccc(F)cc2)c([N+](=O)[O-])c1 (stereo not drawn),6.31µM*,6.31µM*,x,-7.7%,-18.0
CCN(CC)CC(=O)Nc1cccc(S(=O)(=O)N2CCCC2)c1,u,-3.4%[46.1 µM],-16.3%,-11.5%,-91.2*
Cc1ccc(N2CC(NC(=O)CCc3ccccc3)CC2=O)cc1 (stereo not drawn),x,x,16.7%[46.1 µM],-5.8%,u
CC(=O)Nc1ccc(S(=O)(=O)N2CCCC(C(=O)N3CCN(c4ccccc4)CC3)C2)cc1 (stereo not drawn),x,u,-28.6%,u,-30.9
SMILES,HCV inh,MARV entry inh,LASV entry inh,FMDV inh,HCMV antiviral
COc1cccc(CN2C(=O)C(C)N(C(=O)c3ccccc3)c3ccccc32)c1 (stereo not drawn),u,10µM*,u,u,-71.4*
COc1ccc(C)cc1NC(=O)CN1C(=O)CCc2cc(S(=O)(=O)N3CCOCC3)ccc21,x,x,u,2.4%,32.8
Cc1ccc(C)c(Cn2nnc3c(=O)[nH]c(C(=O)NCc4ccco4)nc32)c1,x,-16.7%,-17.9%[14.3 µM],-11.4%,-10.1
Clc1cccc(OCCN2CCN(CCOc3cccc(Cl)c3)CC2)c1,u,u,u,u,-96.1*
COc1ccc2c(c1)-c1nc(-n3ncc(C(=O)N(C)C(C)c4ccon4)c3C3CC3)ncc1CC2 (stereo not drawn),x,x,x,-74.7%,x
CCOc1cc(/C=N\NC(=O)c2ccc(NC(=O)C(C)(C)C)cc2)ccc1OC(=O)c1ccc(C)cc1,22.4%,34.0%,u,-0.7%,-5.4
CCN(Cc1cnn(C)c1)C(=O)c1cc(COc2ccc3c(c2)CCCC3)on1,22.4µM*,x,x,-2.2%,14.5
COc1cccc(/C=N/NC(=O)c2ccc(-c3ccccc3)cc2)c1O,u,3.16µM*,5.62µM*,-27.2%,-97.6*
CC(C)=CCn1c2ccc(NC(=O)NCc3ccc(F)cc3)cc2c(=O)n1C,x,x,x,-8.7%,19.4
Cc1nn(C)c2c1c(-c1ccccc1)cc(=O)n2CC(=O)NC(C)(C)C,x,x,u,-22.6%,-2.7
Cc1ccccc1-c1noc(-c2cccnc2N(C)Cc2ccc(Cl)cc2)n1,x,-8.0%[46.1 µM],12.8%[46.1 µM],-19.2%,-7.4
Cn1c(=O)c2cc(NC(=O)Nc3cccnc3)ccc2n1Cc1cccc(C(F)(F)F)c1,x,x,x,-17.4%,-0.4
O=C(NN=Cc1cccc(O)c1O)c1ccccc1,x,x,x,11.7%,-94.2*
CO[C@@H]1CN(C)C(=O)c2ccc(NC(=O)C3CCCC3)cc2OC[C@@H](C)N(Cc2ccc(F)cc2)C[C@H]1C,x,x,x,-13.7%,-63.4*
Cc1ccc(N/C(N)=N/c2nc(CSc3nnc(C)s3)cc(=O)[nH]2)c(C)c1,-14.2%,x,x,-7.0%,-87.9*
CN(C)C(=O)c1ccc(=O)n(Cc2ccc(Cl)cc2Cl)c1,10.6%,4.6%,8.9%,-2.8%,x
COC(=O)c1ccccc1NC(=O)Cn1c(=O)n(CCCC(=O)NCc2ccccc2OC)c(=O)c2ccccc21,x,-19.8%[46.1 µM],-7.6%[46.1 µM],-29.7%,1.6
Cn1cc(CN2CCC(C(=O)Nc3cccc(-c4cccc(F)c4)c3)CC2)cn1,10µM*,x,x,-12.2%,-1.2
O=C(Nc1ccc(Nc2ccncc2)cc1)c1ccc([N+](=O)[O-])cc1,11.2µM*,x,x,u,-90.4*
CC(=O)Nc1ccc(NS(=O)(=O)c2c(C)nc3sccn3c2=O)cc1,x,x,5.9%[46.1 µM],-1.4%,16.6
CN=c1scc(-c2cccs2)n1/N=C/c1ccc(O)c(O)c1O,-14.1%,u,u,10µM*,12.0
CN(C)S(=O)(=O)c1cccc(NC(=O)CSc2nc3ccccc3n2-c2ccccc2)c1,u,u,u,-8.9%,-87.6*
CCN(CC)c1ccc(CN(C(=O)c2cc(=O)c3ccccc3o2)C2CCS(=O)(=O)C2)cc1 (stereo not drawn),x,0.0%[46.1 µM],-8.5%[46.1 µM],0.0%,16.3
Cn1c(=O)oc2cc(S(=O)(=O)Nc3ccc4c(c3)OCCO4)ccc21,-5.3%,5.1%,0.9%,-19.9%,-90.9*
C=CCOc1ccc(CNc2ccc3[nH]c(=O)[nH]c3c2)cc1OC,-14.0%,17.2%[46.1 µM],u,-3.9%,10.9
CCn1c(SCC(=O)N2CCc3ccccc32)nnc1-c1c[nH]c2ccccc12,-7.9%,u,u,31.6µM*,u
